# Assay results taken from PubChem BioAssay (NCI).
# Values joined by “and” are separate entries in the source; they are usually repeats but may differ in a detail not shown here. Identical values can stand only once. About 83,000 compounds went through this panel and 20% of them were active in at least one assay; those are over-represented in the sample as a whole.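 A percent growth of 40 corresponds to 60% growth inhibition; 0 means no net growth; -100 means all cells died. Active threshold: below 10.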 A number with no mark means an inactive call. Active and inactive are the calls of the source.
# System: BT-549 breast
# Assay: NCI-60 one-dose screen, 48 h (100 = growth as untreated, 0 = no growth, -100 = all killed)
# Conditions: 0.01 µM
# Experimental: Growth inhibition of the BT-549 human tumor cell line is measured as a screen for anti-cancer activity. Cells are grown in 96 well plates and exposed to the test compound for 48 hours. Compounds are tested at a single concentration, which is 10^-5 M for most compounds. The reported endpoint is percent growth (GI% or GIPRCNT), where numbers from 0 - 100% represent growth inhibition, and numbers from -100% - 0 represent cell death. For example, a value of 40 represents 60% growth inhibition. A value of 0 means no net growth occurred over the course of the experiment. A value of -40 indicates 40% of cells at the beginning of the experiment died by the end of the experiment. A value of -100 means all cells are dead at the end of the experiment.
# NCI-60 Human Tumor Cell Lines Screen was performed using the standard one-dose NCI protocol, which is described in more detail at https://dtp.cancer.gov/discovery_development/nci-60/default.htm.
# Compounds with GIPRCNT values below 10 were considered active. Activity score was based on GIPRCNT using the following formula: […]
# Score is 0 for GIPRCNT values of 100 or above, 50 for GIPRCNT values of 0, and 100 for GIPRCNT values of -100.
row,SMILES,growth
1,CC(=O)O[C@H]1C(=O)[C@@]2(C)[C@H]([C@H](OC(=O)c3ccccc3)[C@]3(O)C[C@H](OC(=O)[C@H](O)[C@@H](NC(=O)c4ccccc4)c4ccccc4)C(C)=C1C3(C)C)[C@]1(OC(C)=O)CO[C@@H]1C[C@@H]2O,-1.3% (active)

# Same assay, conditions: 10 µM
row,SMILES,growth
1,Cc1cc(O)c2c(c1O)C(=O)C13C(=C2O)C(=O)C2C(O)C1C1C(O)C3C(=O)C3=C(O)c4c(O)cc(C)c(O)c4C(=O)C321 (stereo not given),-53.3% (active)
2,O=C(CNS(=O)(=O)Cc1ccccc1)NNc1ccccc1,82.9%
3,O=C1C=CC(=O)N1c1ccc(N2C(=O)C=CC2=O)cc1,89.6%
4,NCc1c(O)ccc2ccccc12,101%
5,COc1ccc(C(C#N)=C2C=CC(=NO)C=C2)cc1,106%
6,S=C1SCN(CCc2ccccc2)CN1CCc1ccccc1,129%
7,CC[C@@]1(OC(=O)CN(C)C)C(=O)OCc2c1cc1n(c2=O)Cc2cc3c(N)cccc3nc2-1,-11.8% (active)
8,Nc1nc(N)c2cc(Sc3ccc4ccccc4c3)ccc2n1,67.4%
9,CCC(C)(c1ccc(O)c(C)c1)c1ccc(O)c(C)c1,192%
10,C=C1N(C)c2ccc(Cl)cc2C1(C)C,66.9%
11,O=C1C(Cl)=C(Cl)C(Cl)(Cl)C(Cl)C1(Cl)Cl (stereo not given),96.4%
12,Cc1cc(C)c(N2C(=O)CC(Sc3ccccc3N)C2=O)c(C)c1 (stereo not given),96.2%
13,Cc1cc(N=C2C=CC(=[N+](C)C)C=C2)c(N)cc1N,96.3%
14,O=c1[nH]cc(/C=N\Nc2ccccc2)c(=O)[nH]1,82.5%
15,S=P(N1CC1)(N1CC1)N1CC1,102% and 85.8%
16,N#C/C(=C/N1C(=O)/C(=C/c2ccc([N+](=O)[O-])cc2)SC1=S)c1nc2ccccc2s1,84%
17,CC(=O)O[C@H]1C(=O)[C@@]2(C)[C@H]([C@H](OC(=O)c3ccccc3)[C@]3(O)C[C@H](OC(=O)[C@H](O)[C@@H](NC(=O)c4ccccc4)c4ccccc4)C(C)=C1C3(C)C)[C@]1(OC(C)=O)CO[C@@H]1C[C@@H]2O,6.6% (active)
18,ClCCn1c(CCl)nc2ccc(Cl)cc21,-66.2% (active)
19,CCOC(=O)[C@]1(Br)CC[C@@]1(Br)C(=O)OCC,123%

row,SMILES,growth
1,O=Nc1ccc(Nc2ccccc2)cc1,78.8%
2,COc1cccc(C(c2cc3c(cc2O)OCO3)N2CCOCC2)c1OC (stereo not given),94.7%
3,Cn1c2nc3ccccc3c-2nc2ccccc21,90.5% and 92.6%
4,CCC(=O)Oc1ccc(/C=N/NC(N)=S)nc1,51.2%
5,COc1ccc2c(c1)[nH]c1c(/C=C/c3ccccc3)nccc12,61.8%
6,COc1ccc2oc(-c3ccc(Cl)cc3)c(N3CCN(C)CC3)c2c1,134%
7,Cn1ncc2cc3c(Nc4ccc(Cl)cc4)cccc3nc21,97.4%
8,O=C1c2cccc3cc([N+](=O)[O-])cc(c23)C(=O)N1CCN1CCCC1,3.71% (active)
9,Cc1cc(Cl)ccc1NC(=O)/C(Cl)=C1/Sc2ccccc2NC1=O,115%
10,O=C(NC(=S)Nc1ccccn1)c1ccccc1,77.1%
11,CN(C)c1ccc(/C=C/c2ccnc3ccccc23)cc1N,60.3%
12,O=C1c2ccccc2CCC1(Br)Br,-31.9% (active)
13,CN(CC(=O)O)c1ccc(/C=C/c2ccnc3ccccc23)cc1,65.3%
14,O=C(O)c1ccccc1.[Ag],99.4%
15,CN(C)CCNc1cccc2sc3ccc(O)cc3c(=O)c12,65.8%
16,N#CC(=C1C=CC(=NO)C=C1)c1ccccc1,-7.31% (active)
17,CC1CCC2(C(=O)O)CCC3(C)C(=CCC4C5(C)CC(O)C(O)C(C)(CO)C5C(O)CC43C)C2C1C (stereo not given),114%
18,COc1cc(N)ccc1Nc1c2ccccc2nc2ccccc12,90%
19,O=[N+]([O-])c1cc(S(=O)(=O)Nc2ccccc2)ccc1Cl,92.5%

# Same assay, conditions: 100 µM
row,SMILES,growth [%]
1,S=P(N1CC1)(N1CC1)N1CC1,47.5
